“And” between values parts separate entries of the source, which are not always exact repeats. Equal entries are not always repeated. The campaign covered roughly 300,000 compounds. About 3,200 (1.1%) were called active. Rule as the data show it: active = inhibition above about 75%; inconclusive = no clear call, values can overlap the other calls; inactive = below that; tested in HMLE shEcad cells. The full list was thinned out, with actives kept by preference.
Assay: growth suppression of cancer stem-like cells – cell-based, luminescence, primary screen (AID 2717)
Settings: cancer stem cell-like cells viability, at 7.5 µM, hits give high values

Row | SMILES | inhibition
1 | CN(Cc1ccc(F)cc1)C(=O)CN1C(=O)c2ccccc2S1(=O)=O | 1.87% (inactive)
2 | COc1ccccc1C(=O)NCC(=O)OCC(=O)NNC(=O)c1ccc(Br)cc1 | -1.35% (inactive)
3 | Nn1c(SCC(=O)NC2CCCc3ccccc32)nnc1C1CC1 (centres undefined) | -20.9% (inactive)
4 | CC(=O)Nc1ccc(S(=O)(=O)Nc2ccc(N3CCCCC3)cc2)cc1 | 21.5% (inactive)
5 | COc1ccc(NC(=O)COC(=O)c2ccc(NS(=O)(=O)/C=C/c3ccccc3)cc2)cc1 | -2.32% (inactive)
6 | COc1cc(-c2cc(C(=O)OCC(=O)Nc3ccc4c(c3)OCO4)c3ccccc3n2)cc(OC)c1OC | -14.5% (inactive)
7 | Cn1c(CC(=O)NNC(=O)c2ccccc2F)nc2ccccc21 | -2.01% (inactive)
8 | Cc1ccc(C2(C)NC(=O)N(CC(=O)N3CC(=O)Nc4ccccc43)C2=O)cc1 (centres undefined) | -12.5% (inactive)
9 | Cc1nnsc1C(=O)Nc1cccc(Cl)c1C | 4.62% (inactive)
10 | O=C(N/N=C/c1ccc(O)c2ccccc12)c1cccnc1 | 8.51% (inactive)
11 | CCOC(=O)C1CCN(C(=O)CN2C(=O)NC(C)(c3ccc4cc(OC)ccc4c3)C2=O)CC1 (centres undefined) | -9.85% (inactive)
12 | CCN(C(=O)CSc1cccc[n+]1[O-])c1ccccc1 | 7% (inactive)
13 | O=C(CCCO)N/N=C/c1cc(Br)ccc1O | -5.24% (inactive)
14 | O=C(N=C1SC2CS(=O)(=O)CC2N1c1ccccc1)c1ccccc1 (centres undefined) | -9.26% (inactive)
15 | CC(=O)Oc1ccccc1C(=O)Nc1ncc([N+](=O)[O-])s1 | 76.2% (active)
16 | CCOC(=O)c1c(-c2ccccc2)oc2ccc(OCC(N)=O)cc12 | -4.93% (inactive)
17 | CC(C)(c1ccccc1)c1ccc(OCCN)cc1 | 37% (inactive)
18 | CCCc1cc(=O)[nH]c(SCC(=O)c2c(N)n(CC(C)C)c(=O)n(C)c2=O)n1 | 83.8% (active)
19 | CCC(CC)C(=O)N1CCN(c2cccc(C)c2C)CC1 | -11.5% (inactive)
20 | CC(=O)c1c(OCC(=O)N(C)C2CCCCC2)ccc2c(C)cc(=O)oc12 | -10.2% (inactive)
21 | C=CC[C@@H](CC(=O)N[C@H](CO)Cc1ccccc1)C(=O)N[C@H](C)COC(=O)[C@@H](CC=C)Cc1ccc(F)cc1 | -14.7% (inactive)
22 | COCC(=O)Nc1c(I)c(C(=O)NCC(O)CO)c(I)c(C(=O)N(C)CC(O)CO)c1I (centres undefined) | 10.5% (inactive)
23 | COCC(C)n1c(SCC(=O)NC2CCCCC2C)nc2ccccc2c1=O (centres undefined) | 4.54% (inactive)

Row | SMILES | inhibition
24 | Cc1ccc(S(=O)(=O)NCC(=O)NNC(=O)c2ccc(Br)cc2)cc1C | 1.69% (inactive)
25 | COc1ccc2sc(-c3ccc(N(C)C)cc3)c(C#CCO)c2c1 | 113% (active)
26 | O=[N+]([O-])c1ccc(N=Cc2c(O)ccc3ccccc23)cc1 | 12.2% (inactive)
27 | OC(COc1cccc2ccccc12)CN1CCN(c2ccccn2)CC1 (centres undefined) | -5.87% (inactive)
28 | Cc1cc(NC(=O)COC(=O)/C=C/c2ccc(C)o2)no1 | -11.7% (inactive)
29 | CC[C@]1(O)CC2CN(CCc3c([nH]c4ccccc34)[C@@](C(=O)OC)(c3cc4c(cc3OC)N(C=O)[C@H]3[C@@](O)(C(=O)OC)[C@H](OC(C)=O)[C@]5(CC)C=CCN6CC[C@]43[C@@H]65)C2)C1 (some centres undefined) | 62.5% (inactive)
30 | Cc1ccc(NC(=S)NC(NC(=O)Cc2cccc3ccccc23)C(Cl)(Cl)Cl)cc1 (centres undefined) | 192% (active)
31 | CC(C)(C)OC(=O)C[C@@H]1C/C=C\C[C@@H](CC(=O)N[C@H](CO)Cc2ccccc2)C(=O)NC[C@@H](c2ccccc2)OC1=O | 0.463% (inactive)
32 | COc1ccc(C)cc1NC(=O)CSc1cccc[n+]1[O-] | -18.1% (inactive)
33 | CN(CC(=O)NCCc1ccc(S(N)(=O)=O)cc1)CC(=O)Nc1ccc(F)c(F)c1F | -16.9% (inactive)
34 | CC(=O)NC(CC(=O)Nc1ccc(S(=O)(=O)N2CCOCC2)cc1)c1ccccc1 (centres undefined) | -4.54% (inactive)
35 | Cc1cccc(-c2oc3ccc(-c4ccc5c(c4)OCO5)cc3c2C#Cc2cncn2C)c1 | 94.9% (active)
36 | NC(=O)Nc1ccc(C(=O)OCC(=O)NC2CCCc3ccccc32)cc1 (centres undefined) | 3.37% (inactive)
37 | CC1CN(C(=O)c2ccc([N+](=O)[O-])s2)CC(C)O1 (centres undefined) | 0.926% (inactive)
38 | Cc1ccc(C(=O)OCC(=O)NCc2cc(C)c(O)c(C)c2)cc1S(=O)(=O)N1CCCCC1 | -3.22% (inactive)
39 | N#CCCN(C(=O)COC(=O)c1ccc2c(c1)OCCO2)c1ccccc1 | -4.1% (inactive)
40 | CCN(C(=O)COC(=O)c1ccccc1O)c1cccc2ccccc12 | -18.3% (inactive)
41 | COc1cccc(NC(=O)COc2cccnc2[N+](=O)[O-])c1 | -14.1% (inactive)
42 | Cc1cccc(-n2ncc(C#N)c2-n2cccc2)c1 | -10.4% (inactive)
43 | NS(=O)(=O)c1ccc(NC(=O)COC(=O)c2c3c(nc4ccccc24)/C(=C\c2ccc4c(c2)OCO4)CCC3)cc1 | 93.4% (active)
44 | COc1ccc(/C=C/C(=O)Nc2ccc(C34CC5CC(CC(O)(C5)C3)C4)cc2)cc1OC | 91% (active)
45 | CC(=O)Nc1ccc(Nc2c3ccccc3nc3ccccc23)cc1 | 85.3% (active)
46 | CSCCC1NC(=O)N(CC(=O)Nc2cccc(S(=O)(=O)N3CCCCCC3)c2)C1=O (centres undefined) | -15.7% (inactive)

Row | SMILES | inhibition
47 | O=C(c1cccc(Cl)c1)N1CCN(Cc2ccccc2)CC1 | -14.8% (inactive)
48 | CCc1nc2sc(C(=O)O)c(N)c2c2c1CCCC2 | 5.22% (inactive)
49 | CC(C)c1ccccc1OCC(O)CN(CC(O)COc1cccc2ccccc12)C(C)C (centres undefined) | 102% (active)
50 | O=C(CC1SC(N2CCOCC2)=NC1=O)Nc1ccccc1F (centres undefined) | -28.9% (inactive)
51 | COC(=O)Cc1ccc(Oc2ncc(C(F)(F)F)cc2Cl)cc1 | -10.7% (inactive)
52 | CCCc1cc(=O)[nH]c(SCC(=O)Nc2ccc(S(=O)(=O)N3CCCC3)cc2)n1 | 15.6% (inactive)
53 | CC(C)c1ccc2c(c1)c(SC(C)(C)C)c(CC(C)(C)C(=O)O)n2Cc1ccc(Cl)cc1 | 104% (active) and 102% (active)
54 | CCCN1CCN(C(=O)CCCNC(=O)c2ccc(Cl)cc2)CC1 | -11.6% (inactive)
55 | COc1ccc(N=Nc2ccc(O)c(P(=O)(c3ccccc3)c3ccccc3)c2)cc1 | 13.4% (inactive)
56 | O=c1c(-c2ccccc2)coc2cc(O)ccc12 | 0.886% (inactive)
57 | Cc1ccc(-n2[nH]c(C)c(/C=N/N3C(=O)c4cccc5cccc(c45)C3=O)c2=O)cc1 | 24.4% (inactive)
58 | CC(C)(C)OC(=O)C[C@@H]1C/C=C\C[C@@H](CC(=O)NCCO)C(=O)N[C@H](Cc2c[nH]c3ccccc23)COC1=O | -11.3% (inactive)
59 | C/C(N)=C(/C#N)C(=O)COC(=O)c1cc(-c2ccc(C)cc2)nc2ccccc12 | 101% (active)
60 | Cc1ccc(CSc2nc(-c3ccccc3)c(C#N)c(=O)[nH]2)cc1 | 27.6% (inactive)
61 | CCN(c1ccccc1)S(=O)(=O)c1ccc(C(=O)Nc2ccccc2OC)cc1 | 16.8% (inactive)
62 | COc1cc(/C=C2\Oc3ccc(C#Cc4ccc(O)cc4)cc3C2=O)cc(OC)c1 | 115% (active)
63 | CCCCCCCCCCOC(=O)Cn1c(COc2ccc(C)cc2)[n+](C)c2ccccc21 | 124% (active)
64 | O=C(COC(=O)c1cc(S(=O)(=O)N2CCOCC2)ccc1F)NC1CC1 | -6.89% (inactive)
65 | CC(C)C(NC(=O)c1c(F)cccc1F)C(=O)NNC(=O)c1ccccc1 (centres undefined) | -4.36% (inactive)
66 | CC(=O)Nc1ccc(SC[C@H](Cc2ccccc2)N2CC[C@@H](C)CCC2=O)cc1 | 1.36% (inactive)
67 | COc1cccc(CC(=O)OCC(=O)NCc2ccc3c(c2)OCO3)c1 | -4.31% (inactive)
68 | CC1(C)CC(=O)c2ccc(O)cc2O1 | 2.93% (inactive)
69 | COc1cc(NS(=O)(=O)c2ccc(N=Cc3c(C)[nH]n(-c4ccccc4)c3=O)cc2)nc(OC)n1 | -7.07% (inactive)

Row | SMILES | inhibition
70 | CCN1C(=O)/C(=C\N2CCOCC2)SC1=S | -22.1% (inactive)
71 | COc1ccccc1CNC(=O)COC(=O)c1cccs1 | 18.5% (inactive)
72 | CN(C)c1ccc(/C=C/C(=O)c2ccc(C(C)(C)C)cc2)cc1[N+](=O)[O-] | 75.4% (active)
73 | NCCN1CCN2C(=O)CN(C(=O)c3ccccc3)CC12 (centres undefined) | -9.2% (inactive)
74 | Cc1nnc(N/N=C/C2CC=CCC2)[nH]c1=O (centres undefined) | 9.52% (inactive)
75 | Cc1cc(C)cc(NS(=O)(=O)c2ccc(Oc3ncc(C(F)(F)F)cc3Cl)cc2)c1 | 118% (active)
76 | CN(C)c1ccc(/C=C/C(=O)c2ccc(O)cc2)cc1[N+](=O)[O-] | 26.4% (inactive)
77 | N#Cc1nc(-c2cccc3ccccc23)oc1N | 8.01% (inactive)
78 | COc1ccc(/C=C/C(=O)OCC(=O)NC2CCCCCC2)cc1OC | -6.85% (inactive)
79 | Cc1cccc(N(C)C(=O)c2cc3c(=O)[nH]c4ccc(C)cc4c3s2)c1 | 80.5% (active)
80 | CCc1cc(C(=O)Nc2nnc(C3CC3)s2)sc1C | -10.9% (inactive)
81 | COc1ccc(Cl)cc1NC(=O)COC(=O)c1ccc(Br)o1 | 0.173% (inactive)
82 | Cc1cc(C)cc(NS(=O)(=O)c2ccc(F)cc2)c1 | -6.47% (inactive)
83 | Cc1ccc(C)c(NC(=S)NNC(=O)c2csc(C)c2)c1 | 3.04% (inactive)
84 | O=Cc1cn(Cc2ccccc2)nc1-c1cccnc1 | -1.18% (inactive)
85 | CCc1ccc(NC(=O)COC(=O)c2cccs2)cc1 | -11.1% (inactive)
86 | COc1ccc(C#Cc2c(-c3ccc(OC)cc3)oc3ccc(-c4ccc5c(c4)OCO5)cc23)cc1 | -6.59% (inactive)
87 | O=S(=O)(Nc1ccc(OC(F)(F)F)cc1)c1cccc2nonc12 | -7.85% (inactive)
88 | CCOC(=O)CSC1=C(C#N)C(c2sccc2C)CC(=O)N1 (centres undefined) | 78.4% (active)
89 | CCCCNc1c(-c2cccc(Sc3ccc(OC)cc3)c2)nc2ccccn12 | 78% (active)

From PubChem BioAssay AID2717 (Broad Institute, 2010)
